Data reported in PubChem BioAssay AID1846 (The Scripps Research Institute Molecular Screening Center, 2009).
Values joined by “and” are separate entries in the source; they are usually repeats but may differ in a detail not shown here. Equal entries are not always repeated. The campaign covered roughly 2,300 compounds. About 1,500 (65%) were called active. Cut-off read from the data, not from the text of the source: active = inhibition above about 18%; inactive = the rest. So high a share suggests a set chosen from earlier hits. These entries were drawn from the full list. Where a structure was tested more than once in an assay, its records may differ in their call.

Target: Heat shock protein HSP 90-alpha (Homo sapiens) (UniProt P07900)
Experiment: inhibitors of HSP90 chaperone activity – cell lysate, luminescence, confirmation (AID 1846);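 note: 0% = vehicle wells and 100% = reference inhibitor wells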
Settings: rabbit reticulocyte lysate, luciferase refolding luminescence, 3 h; at 5.9 µM; stronger effect = higher value

| Compound | inhibition |
| --- | --- |
| O=C(Nc1cccnc1)c1noc2c1CCCCC2 | 48% (active) |
| CN(C)c1ccc(-n2cccc2/C=N/n2cnnc2)cc1 | 45.9% (active) |
| CC(C)(C)OC(=O)c1c(N)n(CCCN2CCCC2=O)c2nc3ccccc3nc12 | -5.73% (inactive) |
| CCOc1ccc(OCc2cccc(C(=O)N(CC)CC)c2)cc1 | 39.7% (active) |
| CCCCNC(=O)Nc1c(C)cc(SC#N)cc1C | 4.17% (inactive) |
| COc1ccc(C(=O)Nc2ccccc2C(=O)N/N=C/c2ccc(O)c(OC)c2)cc1 | 98.7% (active) |
| CCCS(=O)(=O)N1CCCC(C(=O)NCCN2CCCCC2C)C1 (stereo not given) | 1.9% (inactive) |
| COc1ccc(-c2cn3ccc(C)cc3n2)cc1 | 83.5% (active) |
| Nc1ccc(-c2nnc(-c3ccccc3)o2)cc1 | 4.47% (inactive) |
| Clc1ccc(-c2cc(-c3ccccn3)on2)c(Cl)c1 | 84.9% (active) |
| O=C(Cc1ccccc1)N1CCN(S(=O)(=O)c2ccc([N+](=O)[O-])cc2)CC1 | 53.5% (active) |
| CCOc1ccc(N/C=C/C(=O)c2ccccc2)cc1 | 75.5% (active) |
| CCCOc1ccc(C(=O)NCCc2ccccc2)cc1 | 49.2% (active) |
| O=c1oc(/C=C/c2ccccc2)nc2ccccc12 | 33% (active) |
| CCS(=O)(=O)c1cc([N+](=O)[O-])c(Sc2ccccc2N)s1 | 56% (active) |
| O=C(Cn1c[n+](CC(=O)c2ccc([N+](=O)[O-])cc2)cn1)c1ccc([N+](=O)[O-])cc1 | 3.57% (inactive) and 48.8% (active) |
| Cc1nc(NC(=O)c2cccc(Cl)c2)sc1-c1csc(Nc2cccc(Cl)c2)n1 | 23.7% (active) |
| CN(CCO)c1ccc(/C=N/Nc2nncc3ccccc23)cc1 | 91.8% (active) |
| Cc1nnc(SCC(=O)N2c3ccccc3C(C)(c3ccc(Cl)cc3)CC2(C)C)s1 (stereo not given) | 8.97% (inactive) |
| Cn1c(-c2ccco2)nc2cc3ccccc3cc21 | 58.9% (active) |
| CCCCCc1ccc(-c2ccc(C(=O)O)cc2)nc1 | 72.4% (active) |
| COc1cc(SC)ccc1C(=O)Nc1nc(C)cs1 | 94% (active) |
| O=C(CN1C(=O)c2ccccc2S1(=O)=O)N1CCc2ccccc21 | 46.1% (active) |
| O=C(OC1CCOC1=O)c1ccc(-c2nc3ccccc3s2)s1 (stereo not given) | 60.6% (active) |
| c1c2c(cc3sc(N4CCCCC4)nc13)OCCO2 | 81.9% (active) |

| Compound | inhibition |
| --- | --- |
| CC(C)c1nc2ccc(C(=O)O)cc2[nH]1 | 55.6% (active) |
| COc1cccc2c(C)c(C(=O)O)[nH]c12 | 56.9% (active) |
| CCOC(=O)CNC(=O)c1nn(-c2cccc(OC)c2)c(=O)c2ccccc12 | -0.53% (inactive) |
| Cc1ccsc1C(=O)OCC(=O)c1cc(C)n(CC2CCCO2)c1C (stereo not given) | 89.3% (active) |
| COc1ccc(C(=O)/C=C/Nc2ccccn2)cc1 | 96.8% (active) |
| Oc1c(C=Nc2cccc3nsnc23)ccc2ccccc12 | 6.47% (inactive) |
| COC(=O)C1[C@H]2SC(C)(C)C(C(=O)OC)N2C(=O)N1Cc1nc2ccccc2s1 (stereo not given in full) | -5.33% (inactive) |
| COC(=O)c1sc(NC(=O)c2ccc(OC)cc2OC)nc1C | 67.3% (active) |
| Cc1ccc(-n2c(SCC(=O)Nc3ncc(Cl)cc3Cl)nc3ccccc32)cc1 | 14% (inactive) |
| COc1ccc(-c2nc(-c3ccccc3)no2)c(OC)c1 | 84.8% (active) |
| Cc1nc2ccc(C(=O)O)cc2[nH]1 | 46.4% (active) |
| CN(c1ccc2nc3ccccc3c(=O)n2n1)C1CCCCC1 | 90.9% (active) |
| CCOC(=O)N1CCN(Cc2nc3c(c(=O)n(C)c(=O)n3C)n2Cc2ccccc2)CC1 | -3.3% (inactive) |
| Cc1ccc(Nc2nc(-c3ccc(O)cc3O)cs2)nc1 | 0.63% (inactive) |
| Cc1csc(SCC(=O)Nc2sccc2C#N)n1 | 42.4% (active) |
| O=C(Nc1ccccc1)c1ccc2c(c1)OCCCO2 | 49.6% (active) |
| CC(C)Nc1ccc(-n2nc3ccccc3[n+]2[O-])cc1 | 51.6% (active) |
| CCN(CC)CCn1c(N)c(S(=O)(=O)c2ccccc2)c2nc3ccccc3nc21 | -3.4% (inactive) |
| COc1cc(NS(=O)(=O)c2ccc3ccccc3c2)c2ncccc2c1 | 10.9% (inactive) |
| CCOc1ccc(-c2nnc(-c3ccco3)o2)cc1 | 60.3% (active) |
| COc1ccc(/C=N/Nc2ccccc2C(=O)O)cc1 | 29.5% (active) |
| CC(OC(=O)c1ccc2noc(-c3ccccc3)c2c1)C(N)=O (stereo not given) | 2.1% (inactive) |
| COc1ccc(/C=C/c2noc(-c3ccccc3OC(C)=O)n2)cc1 | 45.2% (active) |
| Cc1nn(CC(=O)Nc2ccc(F)cc2)c(=O)c2ccccc12 | -9.73% (inactive) |
| CCOc1ccc(OCc2ccc(C(=O)N(C)c3ccccc3)o2)cc1 | 28.8% (active) |
